# Assay results from a collection of fitness landscapes (doi:10.1038/s41467-024-54723-y).
# In all, about 18,000 sequences were measured (“TetR repression strength (sort-seq, GFP reporter)”: median about 0.23, highest 2% from about 0.68 on). This excerpt belongs to a sample that is enriched for the highest values.
# Biological target: TetR (class B, Tn10) (UniProt P04483)
# Experiment: TetR repression strength (sort-seq, GFP reporter) (relative to tetO2 = 1); higher = stronger repression
# Details: E. coli
# Procedure, shortened: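 E. coli SIG10-MAX carried a low-copy plasmid library with eight randomized operator positions between a constitutive promoter and sfGFP, with TetR constitutively expressed. Cells grew 5 h at 37 °C in LB with 50 µg/mL chloramphenicol, then 10^6 cells were FACS-sorted into 13 fluorescence bins, each Illumina-sequenced. Repression strength is the top bin index plus one minus the read-weighted mean bin, divided by the wild-type operator value. Three independent transformations; variants with ≥30 reads in all replicates and CV ≤0.5 were averaged.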
# TetR (class B, Tn10), sequence (P04483 whole entry): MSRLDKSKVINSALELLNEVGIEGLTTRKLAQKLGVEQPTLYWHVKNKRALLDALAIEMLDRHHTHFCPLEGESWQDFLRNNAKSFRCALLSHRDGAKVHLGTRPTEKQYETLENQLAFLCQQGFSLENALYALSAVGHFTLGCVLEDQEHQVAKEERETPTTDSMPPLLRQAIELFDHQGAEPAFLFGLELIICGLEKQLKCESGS
row,Sequence,TetR repression strength
1,TCCCAGTGAGTGCTCGAGA,0.0229
2,TCCCGTCTAGTAGCAGAGA,0.634
3,TCCCTGAAAGTCACGGAGA,0.337
4,TCCCGGTCAGTGACCGAGA,0.715
5,TCCCTACAAGTGGAAGAGA,1.21
6,TCCCGCTAAGTGCTAGAGA,0.36
7,TCCCCTCAAGTTGGCGAGA,0.113
8,TCCCGATGAGTGCTCGAGA,0.361
9,TCCCATACAGTTGGAGAGA,0.37
10,TCCCTACTAGTACGGGAGA,0.394
11,TCCCTGTAAGTTGACGAGA,0.1
12,TCCCTATGAGTGGGCGAGA,0.164
13,TCCCAGGCAGTGCCGGAGA,0.748
14,TCCCATGGAGTTGGTGAGA,0.227
15,TCCCAGTTAGTCTTTGAGA,0.334
16,TCCCTGGAAGTGTTCGAGA,0.277
17,TCCCTTGAAGTTACCGAGA,0.844
18,TCCCTGTGAGTGAGAGAGA,0.407
19,TCCCTTCCAGTTCTTGAGA,0.472
20,TCCCTTTCAGTGAGTGAGA,0.488
21,TCCCGGTCAGTGACAGAGA,0.666
22,TCCCGTATAGTGGGGGAGA,0.0618

row,Sequence,TetR repression strength
1,TCCCTTTAAGTCGACGAGA,0.285
2,TCCCGGCCAGTGGAGGAGA,0.19
3,TCCCTAATAGTCCTCGAGA,0.385
4,TCCCGTCGAGTTCCGGAGA,0.977
5,TCCCTAGTAGTACGCGAGA,0.0159
6,TCCCGGGCAGTCCTCGAGA,0.909
7,TCCCTGGAAGTGGGGGAGA,0.208
8,TCCCCTCTAGTGTAAGAGA,0.155
9,TCCCAGTAAGTGTCGGAGA,0.811
10,TCCCAATGAGTCAATGAGA,0.207
11,TCCCATCTAGTGAGTGAGA,0.316
12,TCCCCCCGAGTGCTGGAGA,0.344
13,TCCCAGATAGTCGAAGAGA,0.115
14,TCCCTGTCAGTGCTCGAGA,0.534
15,TCCCGGATAGTACTAGAGA,0.291
16,TCCCCAGCAGTGATGGAGA,0.2
17,TCCCTCTCAGTTAGAGAGA,0.726
18,TCCCTTGTAGTCGGGGAGA,0.938
19,TCCCTATCAGTGGCAGAGA,0.771
20,TCCCGTTGAGTCGGCGAGA,0.157
21,TCCCTTTGAGTGGACGAGA,0.246
22,TCCCTAGAAGTACTAGAGA,0.152

row,Sequence,TetR repression strength
1,TCCCCGGTAGTTTGCGAGA,0.971
2,TCCCGTTAAGTGCTAGAGA,0.685
3,TCCCGCGGAGTTAGGGAGA,0.207
4,TCCCGTCGAGTTTTTGAGA,0.363
5,TCCCTTTTAGTGTGGGAGA,0.317
6,TCCCAGGCAGTTGACGAGA,0.698
7,TCCCCATTAGTACGTGAGA,0.214
8,TCCCTATCAGTTACCGAGA,0.663
9,TCCCTATCAGTCATAGAGA,0.924
10,TCCCAGCAAGTATGCGAGA,0.282
11,TCCCTATCAGTGATCGAGA,0.868
12,TCCCAAGTAGTCACGGAGA,0.295
13,TCCCGTCAAGTAATAGAGA,0.331
14,TCCCTCTGAGTGGGTGAGA,0.195
15,TCCCGTACAGTATAGGAGA,0.0753
16,TCCCGTGGAGTTTCTGAGA,0.0476
17,TCCCGCAAAGTGAATGAGA,0.207
18,TCCCTAACAGTGAAAGAGA,0.575
19,TCCCAGTGAGTCTTTGAGA,0.339
20,TCCCGTTCAGTTGCTGAGA,0.512
21,TCCCACGGAGTGGTGGAGA,0.11
22,TCCCGCTGAGTTTTTGAGA,0.307

row,Sequence,TetR repression strength
1,TCCCGATAAGTAGCGGAGA,0.234
2,TCCCGGGGAGTGTCCGAGA,0.125
3,TCCCTAGTAGTACGAGAGA,1.22
4,TCCCGCGTAGTGTACGAGA,0.108
5,TCCCCAGCAGTTTAGGAGA,0.207
6,TCCCACTCAGTATGTGAGA,0.108
7,TCCCTGCGAGTTCGTGAGA,0.297
8,TCCCGATAAGTGGCTGAGA,0.523
9,TCCCCTAGAGTGGTAGAGA,0.634
10,TCCCCGTTAGTTTTGGAGA,0.104
11,TCCCGGGCAGTGGGGGAGA,0.347
12,TCCCAATGAGTAGGGGAGA,0.0811
13,TCCCTGTGAGTCGTTGAGA,0.443
14,TCCCAAAGAGTGGGCGAGA,0.0498
15,TCCCCAACAGTGTTGGAGA,0.292
16,TCCCAGGGAGTAAAGGAGA,0.188
17,TCCCGGTAAGTGATAGAGA,0.609
18,TCCCGCGGAGTTTATGAGA,0.184
19,TCCCCATTAGTGGAGGAGA,0.275
20,TCCCCGTCAGTGCGAGAGA,0.69
21,TCCCGCTCAGTGACAGAGA,0.715
22,TCCCTAGCAGTGTTTGAGA,0.369

row,Sequence,TetR repression strength
1,TCCCTATCAGTGCTCGAGA,0.993
2,TCCCTTTCAGTAGAGGAGA,1.01
3,TCCCAATCAGTGAAGGAGA,0.671
4,TCCCTTCTAGTTCTGGAGA,0.402
5,TCCCTGTCAGTGAGCGAGA,0.341
6,TCCCGCTCAGTACGCGAGA,0.104
7,TCCCCGAGAGTTGGGGAGA,0.104
8,TCCCCTCGAGTGATTGAGA,0.244
9,TCCCGATCAGTGGCCGAGA,0.565
10,TCCCTGTGAGTTCGAGAGA,0.719
11,TCCCGTTCAGTAGGCGAGA,0.261
12,TCCCTATCAGTGAAAGAGA,0.784
13,TCCCGGTCAGTGAAGGAGA,0.236
14,TCCCAGTCAGTGACAGAGA,0.416
15,TCCCCGAGAGTGCCAGAGA,0.411
16,TCCCCAGCAGTGAGGGAGA,0.0743
17,TCCCGCGAAGTTGTTGAGA,0.112
18,TCCCACTCAGTGAGGGAGA,0.255
19,TCCCTCGTAGTGGATGAGA,0.206
20,TCCCCCACAGTAAGAGAGA,0.158
